Bioassay records: PubChem, National Center for Advancing Translational Sciences (NCATS)
The full list was thinned out, with hits kept by preference.
Methyltransferases = Primary Screen for Target Class Profiling of Small Molecule Inhibitors of Methyltransferases; purified enzyme, MTase-Glo SAH luminescence; stronger effect = lower value; calls only at 40 µM; actives 3.9% (n = 25,000); call rule not given here
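Each enzyme was reacted with SAM and its substrate, with compounds tested once at 40 uM; SAH formed was read by MTase-Glo luminescence.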
Starred values were filed as active, the others as inactive; i = inactive; + = active, no number; ! = not confirmed by another sample. % is set by controls: 0 for no effect and ±100 for the full control effect.

SMILES	Methyltransferases
COCCOc1cc2ncnc(Cl)c2cc1OCCOC	i
Cc1noc(C)c1-c1cc2c(cc(C)n2C)c(N2CCN(c3ccccn3)CC2)n1	i
Cc1nc(Nc2n[nH]c3c2CN(C(=O)NC(CN(C)C)c2ccccc2)C3(C)C)c2sccc2n1 (stereo not drawn)	+
CCc1cc2c(cc3n2CC(C)(C(=O)NC2CCCCCC2)N(c2cccc(OC)c2)C3=O)s1 (stereo not drawn)	i
CCOC(=O)c1cc2n(n1)CC(C)(C(=O)NC1CCCC1)N(c1cccc(Cl)c1)C2=O (stereo not drawn)	i
Cc1oc(C(O)c2ccccc2)nc1C(=O)Nc1ccncc1 (stereo not drawn)	i
COC(=O)c1cc2n(n1)CC(C)(C(=O)NC1CCCCCC1)N(Cc1cccc(OC)c1)C2=O (stereo not drawn)	i
COCCCN1C(=O)c2cc3occc3n2CC1(C)C(=O)NC1CCCCCCC1 (stereo not drawn)	i
CC(C)N1C(=O)c2cc3occc3n2CC1(C)C(=O)NC1CCCCCCC1 (stereo not drawn)	i
Cc1cc(Nc2nc(N[C@@H](C)c3ccc(F)cc3)c(C#N)cc2F)n[nH]1	+!
CN1C(=O)[C@H]2CN(Cc3cn[nH]c3-c3ccc(F)cc3)C[C@H]2C1=O	i
COCCCNC(=O)C1(C)Cn2nc(-c3ccccc3)cc2C(=O)N1c1ccc(C)cc1C (stereo not drawn)	i
Cc1cccc(Cn2nc3n(CC(C)C)c(=O)c4ccc(C(=O)NC5CCCC5)cc4n3c2=O)c1	i
COC(=O)c1ncn2c1C(=O)N(Cc1ccc(C)o1)C(C)(C(=O)NC1CCCCC1)C2 (stereo not drawn)	i
Cc1c(Cl)cccc1NC(=O)N1CCn2cccc2C1C(C)C (stereo not drawn)	i
COc1ccc(CNC(=O)CCCc2nnc3n4nc(-c5ccccc5)nc4c4ccccc4n23)cc1	i
COc1ccccc1OCCNCC(O)CCOc1cccc2[nH]c3ccccc3c12 (stereo not drawn)	+
COc1cc(/C=C2\CCCN([C@@H](C)c3ccc(F)cc3)C2=O)ccc1-n1cnc(C)c1	+
CSc1ccc(CN2C(=O)c3cc4ccccc4n3CC2(C)C(=O)NCCCOC(C)C)cc1 (stereo not drawn)	i
O=c1c2ccccc2n2c(-c3cccc(Cl)c3)nnc2n1CCc1ccccc1	i
Cc1ccccc1CN1CC(=O)N(Cc2ccccc2)c2ccccc2S1(=O)=O	i
Cc1cccc(N2CCN(C(=O)c3ccc4c(=O)[nH]c5c(C(=O)NC(C)C)sc(=S)n5c4c3)CC2)c1C	+
C=C1[C@@H]2[C@H]3OC(=O)C(=C)[C@@H]3CC[C@@](C)(O)[C@@H]2C[C@@H]1O[C@@H]1O[C@H](CO)[C@@H](O)[C@H](O)[C@H]1O	i
O=C(c1ccccc1)N1CCCC2(CC(c3ccccn3)=NO2)C1 (stereo not drawn)	i
CCc1cccc(N2C(=O)c3cc(-c4ccco4)nn3CC2(C)C(=O)NC2CCCCCC2)c1 (stereo not drawn)	i
SMILES	Methyltransferases
CCCOc1ccc(CN2C(=O)c3cc4occc4n3CC2(C)C(=O)NC2CCCCC2)cc1 (stereo not drawn)	i
CC(CCC1C(C(=O)O)=CC(=O)CC1(C)C)O[C@@H]1O[C@H](CO)[C@@H](O)[C@H](O)[C@H]1O (stereo partly drawn)	+
CC[C@H](C)NC(=O)c1sc(=S)n2c1[nH]c(=O)c1cc(Cl)ccc12	+
CCOC(=O)c1cc2n(n1)CC(C)(C(=O)NCCC(C)C)N(c1cccc(OC)c1)C2=O (stereo not drawn)	i
CCOCCCNC(=O)c1cc2n(n1)CC(C)(C(=O)NCc1ccc(C)cc1)N(C)C2=O (stereo not drawn)	i
CC(=O)N[C@H]1[C@H](O[C@H]2CC[C@@]3(C)C(CC[C@]4(C)C3CC=C3C5CC(C)(C)CC[C@]5(C(=O)O)[C@H](O[C@@H]5O[C@H](CO)[C@@H](O)[C@H](O)[C@H]5O)C[C@]34C)C2(C)C)O[C@H](CO[C@@H]2OC[C@H](O)[C@H](O)[C@H]2O[C@@H]2OC[C@@H](O)[C@H](O)[C@H]2O)[C@@H](O)[C@@H]1O (stereo partly drawn)	i
CCc1ccc(N2C(=O)c3cc(-c4ccc(OC)cc4)nn3CC2(C)C(=O)NCc2ccccc2OC)cc1 (stereo not drawn)	i
CCOC(=O)C1(Cc2ccccc2)CCNCC1	i
Cc1c[nH]c2ncnc(N3CCC(CN)(C(=O)Nc4cccc(OC(=O)N(C)C)c4)CC3)c12	+
COc1ccc(-c2cc3n(n2)CC(C)(C(=O)NC2CCCCC2)N(Cc2ccccc2F)C3=O)cc1 (stereo not drawn)	i
COc1ccccc1N1CCN(CCCCN2C(=O)c3ccccc3C2=O)CC1	i
Cc1ccc(C(=O)N2CCc3sc(C(=O)NCc4cc(F)cc(F)c4)cc3C2)cc1	i
CCCn1c(=O)c2ccc(C(=O)NC(C)C)cc2n2c(SCC(=O)c3ccc(C)cc3C)nnc12	i
CC(C)=CCC[C@](C)(O)[C@H]1CC[C@]2(C)[C@@H]1[C@H](O)CC1[C@@]3(C)CC[C@H](O)C(C)(C)C3[C@@H](O[C@@H]3O[C@H](CO)[C@@H](O)[C@H](O)[C@H]3O[C@@H]3OC[C@@H](O)[C@H](O)[C@H]3O)C[C@]12C (stereo partly drawn)	i
CC(=O)Nc1c2n(c3ccccc13)CC(C)(C(=O)NC1CCCCCC1)N(C1CCCCCC1)C2=O (stereo not drawn)	i
CCn1c(=O)n(CC)c2cc(S(=O)(=O)Nc3ccc(F)c(F)c3)ccc21	i
Fc1ccc(C(OCCCc2cnc[nH]2)c2ccc(F)cc2)cc1	+
CN(C)CCN1C(=O)c2cc3occc3n2CC1(C)C(=O)NC1CCCCCC1 (stereo not drawn)	i
COC(=O)c1cccc(Nc2ncnc3ccc(C)cc23)c1	i
O=C(Nc1cc(-c2ccccc2)nn1-c1ccccc1)c1ccc([N+](=O)[O-])cc1	i
Cc1ccc(-c2coc(-c3ccc(NS(=O)(=O)c4ccc5c(c4)n(C)c(=O)n5C)cc3)n2)c(C)c1	i
CCOc1ccc(-c2ccnc(NC[C@@H]3CCCO3)n2)cc1C(=O)O	i
COCCN1C(=O)c2cc(-c3ccc(OC)c(OC)c3)nn2CC1(C)C(=O)NC1CCCCC1 (stereo not drawn)	i
COc1cccc(CN2C(=O)c3nc4ccccc4n3CC2(C)C(=O)NC2CCCCC2)c1OC (stereo not drawn)	i
CCCn1c(=O)c2ccc(Cl)cc2n2c(=O)n(Cc3c(F)cccc3Cl)nc12	i
SMILES	Methyltransferases
COc1ccc(N2C(=O)c3ccc(-c4ccco4)n3CC2(C)C(=O)NC2CCCC2)cc1OC (stereo not drawn)	i
C=C1C(=O)O[C@@H]2/C=C(\C)CC/C=C(\C(=O)O[C@@H]3O[C@H](CO)[C@@H](O)[C@H](O)[C@H]3O)CC[C@@H]12	i
CNC1CCC(N(Cc2cccc(-c3ccncc3)c2)C(=O)c2sc3ccccc3c2Cl)CC1 (stereo not drawn)	+
Cc1ccc(CCNC(=O)c2ncn3c2C(=O)N(C2CC2)C(C)(C(=O)NC2CCCC2)C3)cc1 (stereo not drawn)	i
Cn1c(=O)c2ccccc2n2c(CCC(=O)NCCc3ccccc3)nnc12	i
COc1ccc(N2C(=O)c3cc(C(C)(C)C)nn3CC2(C)C(=O)NC2CCCCCC2)cc1 (stereo not drawn)	i
CC1(C(=O)NCc2ccccc2)Cn2nc(-c3ccccc3)cc2C(=O)N1Cc1ccccc1Br (stereo not drawn)	i
C[C@H]1c2cccc(O)c2C(O)=C2C(=O)[C@]3(O)C(O)=C(C(N)=O)C(=O)[C@@H](N(C)C)[C@@H]3[C@@H](O)[C@@H]21	+
COc1cccc(C2c3cccn3-c3sc4c(c3CN2C(=O)Nc2ccc(C)cc2)CCCC4)c1 (stereo not drawn)	i
OC[C@H](Cc1ccccc1)Nc1nc(Oc2ccc3c(c2)CCC3)nc2c1ncn2Cc1ccc(-c2ccccc2)cc1	+
CCOc1ccc(CNC(=O)c2cc3n(n2)CC(C)(C(=O)NCCC(C)C)N(C)C3=O)cc1OC (stereo not drawn)	i
COC(=O)C(C)(N)Cc1ccc(O)cc1 (stereo not drawn)	i
O=C(Nc1cc(F)ccc1F)N1Cc2c(sc3c2CCCC3)-n2cccc2C1c1ccc(F)cc1 (stereo not drawn)	i
